Records with an inconclusive call do not appear. Activity calls are given as the source filed them. Unless noted, the call rests on the fitted dose curve; in most records, active means well fitted curve in the direction sought with a large enough effect in the repeat runs; inconclusive means weak or mixed curves; inactive means no such curve, though single readings can be large; an effect the other way counts as inactive or inconclusive.
Legend:
[1] = target: Luciferin 4-monooxygenase (Photinus pyralis) (UniProt P08659); assay: qHTS assay to identify small molecule inhibitors of firefly luciferase (AID 1224835); further: nearly all actives have a fitted effect of over 25% in size; settings: purified P. pyralis luciferase, luminescence inhibition; series mostly up to 115 µM
Sequence of Luciferin 4-monooxygenase (Photinus pyralis) (P08659 whole entry, looked up): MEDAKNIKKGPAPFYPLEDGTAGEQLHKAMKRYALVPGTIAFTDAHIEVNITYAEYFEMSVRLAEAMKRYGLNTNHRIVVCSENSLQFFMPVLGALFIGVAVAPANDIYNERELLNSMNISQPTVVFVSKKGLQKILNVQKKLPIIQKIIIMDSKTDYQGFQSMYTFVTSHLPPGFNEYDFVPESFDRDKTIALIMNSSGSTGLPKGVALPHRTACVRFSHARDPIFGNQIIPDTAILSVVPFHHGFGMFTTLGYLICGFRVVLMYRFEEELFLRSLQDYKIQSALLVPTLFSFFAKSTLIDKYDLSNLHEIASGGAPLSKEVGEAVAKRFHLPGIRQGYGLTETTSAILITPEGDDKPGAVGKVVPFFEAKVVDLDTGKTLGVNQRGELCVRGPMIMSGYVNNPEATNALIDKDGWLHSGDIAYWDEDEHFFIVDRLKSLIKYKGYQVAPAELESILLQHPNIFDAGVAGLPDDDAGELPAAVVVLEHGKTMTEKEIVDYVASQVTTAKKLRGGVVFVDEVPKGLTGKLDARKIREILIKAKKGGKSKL
Procedure, shortened: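 Biochemical qHTS: compounds run as interplate titrations against purified firefly enzyme, with D-luciferin and ATP each at its KM concentration. Light output recorded by CCD imaging.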

[2] = qHTS assay to identify small molecule agonists of the constitutive androstane receptor (CAR) signaling pathway - cell viability counter screen (AID 1224836); settings: HepG2-CYP2B6-hCAR viability, CellTiter-Fluor, 23 h, PK11195 added to every well; series mostly up to 92.4 µM; further: nearly all actives have a fitted effect of over 45% in size
Procedure, shortened: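 Double-stable HepG2 hepatoma cells (hCAR plus CYP2B6-2.2kb) are treated for 23 h at 37 C with test compounds in 15-point concentration series. PK11195 at 0.75 uM final is co-added. Cell viability is quantified by CellTiter-Fluor.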

[3] = qHTS assay to identify small molecule antagonists of the constitutive androstane receptor (CAR) signaling pathway - cell viability counter screen (AID 1224837); settings: HepG2-CYP2B6-hCAR viability, CellTiter-Fluor, 23 h, co-treated with 50 nM CITCO; series mostly up to 92.4 µM; further: nearly all actives have a fitted effect of over 45% in size
Procedure, shortened: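 To flag cytotoxic false antagonists, HepG2 hCAR/CYP2B6-2.2kb cells were treated 23 hr with 15-concentration compound series and 50 nM CITCO at 37 C/5% CO2; CellTiter-Fluor fluorescence was the measured end point.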

[4] = target: Nuclear receptor subfamily 1 group I member 3 (Homo sapiens) (UniProt Q14994); assay: qHTS assay to identify small molecule antagonists of the constitutive androstane receptor (CAR) signaling pathway (AID 1224838); settings: HepG2-CYP2B6-hCAR luciferase, CITCO-stimulated, 24 h; series mostly up to 92.4 µM;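 further: HepG2 cells stably expressing hCAR with CYP2B6 luciferase reporter stimulated by CITCO; nearly all actives have a fitted effect of over 40% in size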
Sequence of Nuclear receptor subfamily 1 group I member 3 (Homo sapiens) (Q14994 whole entry, looked up): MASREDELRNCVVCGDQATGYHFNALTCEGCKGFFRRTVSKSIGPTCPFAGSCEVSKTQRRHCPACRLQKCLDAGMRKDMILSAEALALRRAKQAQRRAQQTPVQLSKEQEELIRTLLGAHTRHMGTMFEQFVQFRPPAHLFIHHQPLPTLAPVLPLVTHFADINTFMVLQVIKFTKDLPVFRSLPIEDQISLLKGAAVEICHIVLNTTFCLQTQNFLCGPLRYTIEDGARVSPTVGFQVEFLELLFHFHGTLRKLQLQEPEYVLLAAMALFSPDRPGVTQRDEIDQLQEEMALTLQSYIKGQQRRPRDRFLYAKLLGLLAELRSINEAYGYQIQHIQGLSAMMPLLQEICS
Procedure, shortened: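 Human hepatoma HepG2 cells expressing hCAR and a CYP2B6 promoter (2.2 kb) luciferase construct; compound titration (15 points) with 50 nM CITCO final, 24 h at 37 C/5% CO2; luminescence via ONE-Glo after 30 min at room temperature.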

[5] = qHTS assay to identify small molecule antagonists of the estrogen related receptor signaling pathway with the pleiotropic PPARgamma coactivator (PGC) from Tox21 10K library - cell viability counter screen (AID 1224840; active means well fitted cell-killing curve with a large enough effect in the repeat runs, not every such curve was filed as active; further: nearly all actives have a fitted effect of over 40% in size); settings: PGC/ERR reporter cells viability, CellTiter-Fluor, 17.5 h; series mostly up to 92.4 µM
Procedure, shortened: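 Seeded PGC/ERR cells (2,000/well, 6 h, 37 C/5% CO2) get compound by pin tool; 17.5 h incubation at 37 C; CellTiter-Fluor added, 30 min, fluorescence measured.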

[6] = target: Thyrotropin receptor (Homo sapiens) (UniProt P16473); assay: qHTS assay to identify small molecule agonists of the thyroid stimulating hormone receptor (TSHR) signaling pathway (AID 1224843; calls by dose curve; further: nearly all actives have a fitted effect of over 45% in size); settings: TSHR-HEK293 cells, cAMP HTRF, agonist mode, 30 min; series mostly up to 92.4 µM
Sequence of Thyrotropin receptor (Homo sapiens) (P16473 whole entry, looked up): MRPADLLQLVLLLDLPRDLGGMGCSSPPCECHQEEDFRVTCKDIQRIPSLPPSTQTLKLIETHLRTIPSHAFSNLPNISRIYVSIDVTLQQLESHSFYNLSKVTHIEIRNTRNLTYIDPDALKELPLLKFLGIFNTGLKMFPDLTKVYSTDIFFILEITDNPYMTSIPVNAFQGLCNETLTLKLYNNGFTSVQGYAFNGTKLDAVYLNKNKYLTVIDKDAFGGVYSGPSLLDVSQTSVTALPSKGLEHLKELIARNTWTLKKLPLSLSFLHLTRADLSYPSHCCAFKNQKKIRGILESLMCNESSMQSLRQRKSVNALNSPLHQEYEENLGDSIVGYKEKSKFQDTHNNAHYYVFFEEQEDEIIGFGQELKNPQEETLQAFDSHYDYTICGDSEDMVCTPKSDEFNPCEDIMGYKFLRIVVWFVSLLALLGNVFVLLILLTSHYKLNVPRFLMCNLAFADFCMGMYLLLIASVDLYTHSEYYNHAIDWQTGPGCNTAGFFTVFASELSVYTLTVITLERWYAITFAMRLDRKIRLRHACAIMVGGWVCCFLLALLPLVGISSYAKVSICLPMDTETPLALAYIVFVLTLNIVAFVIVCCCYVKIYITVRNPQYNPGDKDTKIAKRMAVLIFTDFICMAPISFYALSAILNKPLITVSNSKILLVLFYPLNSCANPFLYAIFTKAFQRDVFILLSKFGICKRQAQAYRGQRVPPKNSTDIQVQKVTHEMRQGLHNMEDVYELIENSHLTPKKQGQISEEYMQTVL
Procedure, shortened: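 Agonist-mode screen: TSHR HEK293 cells received test chemicals for half an hour at room temperature, then HTRF cAMP detection reagents for one hour prior to fluorescence measurement. Each chemical ran as a 15-concentration series, triplicated.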

[7] = qHTS assay to identify small molecule agonists of the hypoxia (HIF-1) signaling pathway - cell viability counter screen (AID 1224844; calls by dose curve; further: nearly all actives have a fitted effect of over 50% in size); settings: HRE-bla ME-180 viability, CellTiter-Glo luminescence, 17 h; series mostly up to 76.8 µM
Procedure, shortened: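 HRE-bla ME-180; 0.5% dFBS; cpd 17 h, 37C, 5% CO2; CellTiter-Glo lum., 30 min RT, post-FRET read, same wells.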

[8] = target: Nuclear receptor subfamily 1 group I member 3 (Homo sapiens) (UniProt Q14994); assay: qHTS assay to identify small molecule agonists of the constitutive androstane receptor (CAR) signaling pathway (AID 1224839); settings: HepG2 hCAR CYP2B6-luciferase, agonist mode, 24 h; series mostly up to 92.4 µM;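 further: HepG2 cells stably carrying human CAR and a CYP2B6 luciferase reporter; nearly all actives have a fitted effect of over 15% in size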
Procedure, shortened: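 Readout: firefly luciferase luminescence via ONE-Glo. System: HepG2 double-stable for hCAR and CYP2B6-2.2kb. Conditions: 15-point compound titration, PK11195 at 0.75 uM final, 24 h incubation.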

[9] = qHTS assay to identify small molecule antagonists of the estrogen related receptor signaling pathway with the pleiotropic PPARgamma coactivator (PGC) from Tox21 10K library (AID 1224841; call rule not given here; further: actives are mostly falling curves and most rising ones were filed inactive; nearly all actives have a fitted effect of over 50% in size); settings: PGC/ERR reporter cell line, ONE-Glo luciferase, 18 h; series mostly up to 92.4 µM
Procedure, shortened: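 Test chemicals dissolved in DMSO were applied to pre-incubated (6 h) PGC/ERR cells at 2,000 cells/well for an 18 h, 37 C treatment; reporter luminescence was then read using One-Glo.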

[10] = qHTS assay to identify small molecule agonists of the estrogen related receptor signaling pathway with the pleiotropic PPARgamma coactivator (PGC) from Tox21 10K library (AID 1224842); settings: PGC/ERR reporter cell line, luciferase ONE-Glo, 18 h; series mostly up to 92.4 µM; further: nearly all actives have a fitted effect of over 15% in size
Procedure, shortened: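 PGC/ERR reporter cell line, 2,000 cells per well, incubated 6 h at 37 C before 23 nL compound in DMSO was added. After 18 h at 37 C, One-Glo luminescence read following 30 min at room temperature.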
On the % scale 0 is the no-effect control and ±100 the full control effect.

CCCCCCCCCCCCCCCC(=O)OC/C=C(C)/C=C/C=C(C)/C=C/C1=C(C)CCCC1(C)C
inactive: Potency [1] | Potency [2] | Potency [3] | Potency [4] | Potency [5] | Potency [6] | Potency [7]

CCN(CC)C(C)CN1c2ccccc2Sc2ccccc21 (centres undefined)
inactive: Potency [1] | Potency [2] | Potency [3] | Potency [4] | Potency [5] | Potency [6] | Potency [7]

CC(=O)Nc1ccc(/C=N/NC(N)=S)cc1
inactive: Potency [1] | Potency [2] | Potency [3] | Potency [8] | Potency [5] | Potency [6] | Potency [7]

O=c1c2ccccc2nnn1CCl
inactive: Potency [1] | Potency [2] | Potency [3] | Potency [4] | Potency [5] | Potency [6] | Potency [7]

O=C(CCN1CCN2CCCC2C1)N1c2ccccc2Sc2ccc(Cl)cc21 (centres undefined)
inactive: activity change, negative = inhibition [1] -1.42% [at 23.6 µM] | viability change, negative = cytotoxic [2] -17% [at 19 µM] | activity change, negative = cytotoxicity [3] -18.2% [at 19 µM] | viability change, negative = cytotoxic [5] -1.3% [at 19 µM] | activity, negative = inhibition [9] -25.1% [at 19 µM] | activation [10] -6.92% [at 19 µM] | activation [6] -2.43% [at 19 µM] | activity change, negative = cytotoxicity [7] 1.19% [at 15.8 µM]

CC(O)C1CCCCC1 (centres undefined)
inactive: Potency [1] | Potency [3] | Potency [4] | Potency [8] | Potency [5] | Potency [9] | Potency [10] | Potency [6] | Potency [7]

COC(=O)C(C)=O
inactive: Potency [1] | Potency [3] | Potency [4] | Potency [8] | Potency [5] | Potency [9] | Potency [10] | Potency [6]

CC[C@@H]1C[C@H](N(Cc2cc(C(F)(F)F)cc(C(F)(F)F)c2)C(C)=O)c2cc(C(F)(F)F)ccc2N1C(=O)OC(C)C
inactive: Potency [1] | Potency [3] | Potency [4] | Potency [8] | Potency [5] | Potency [7]

From PubChem BioAssay (Tox21)
